RAD54 branch – inhibitors of human RAD54 branch migration, primary screen, biochemical, fluorescence, single point. DNA repair and recombination protein RAD54-like (Homo sapiens), Q92698. RAD54 Holliday junction branch migration, FAM/BHQ fluorescence. inhibition, % at 10.4 µM. 360,000 compounds, 0.14% hits. AID 602329, 2012;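 active = mean normalized replicate activity at least 40 and at least half of replicates scoring 40 or more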;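 note: inhibitors cause a drop in the FAM fluorescence signal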
dFosB act-1 – activators of delta FosB homodimer, primary screen, biochemical, fluorescence polarization, TAMRA-CDK5 oligo, single point; Protein FosB (Mus musculus), P13346; purified delta FosB; percent of positive-control signal above neutral wells; activation, % at 25 µM; 340,000 compounds, 0.99% hits;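 active = mean activation above about 17%, with every replicate also reaching it, limit read from the data, passing the limit was not always enough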
RAD52 inh – RAD52 DNA annealing inhibitors, primary screen, biochemical, FRET, single point, set 2; recombinant RAD52 DNA annealing, FRET fluorescence; inhibition, % at 18.7 µM; 360,000 compounds, 0.46% hits; AID 651710, 2012;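 active = every replicate showing at least 50% inhibition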
MLL AF4-AF9 inh – inhibitors of AF4 peptide binding to AF9, primary screen, biochemical, AlphaScreen, biotin-AF4 peptide, FLAG-AF9, single point. 350,000 compounds, 0.47% hits. inhibition, % at 10 µM;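 active = every replicate reaching a set inhibition limit, whatever the replicate mean, cut at about 25% in these data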
Target sequence (P42568 whole entry, looked up): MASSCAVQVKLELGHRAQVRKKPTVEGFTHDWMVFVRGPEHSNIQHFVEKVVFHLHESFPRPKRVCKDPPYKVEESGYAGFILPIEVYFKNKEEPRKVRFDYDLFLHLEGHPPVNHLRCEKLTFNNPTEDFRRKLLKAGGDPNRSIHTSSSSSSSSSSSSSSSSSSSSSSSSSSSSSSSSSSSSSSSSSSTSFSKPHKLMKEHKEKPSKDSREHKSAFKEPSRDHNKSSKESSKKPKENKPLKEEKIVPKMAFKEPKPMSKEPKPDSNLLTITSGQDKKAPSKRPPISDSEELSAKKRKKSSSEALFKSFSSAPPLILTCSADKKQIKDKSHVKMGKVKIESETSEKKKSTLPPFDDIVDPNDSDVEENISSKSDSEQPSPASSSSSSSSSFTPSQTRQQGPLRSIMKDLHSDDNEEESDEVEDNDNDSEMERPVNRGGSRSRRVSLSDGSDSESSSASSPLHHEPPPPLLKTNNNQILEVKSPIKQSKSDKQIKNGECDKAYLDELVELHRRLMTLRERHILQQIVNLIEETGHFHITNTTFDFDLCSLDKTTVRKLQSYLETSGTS
DENV2 CPE – inhibitors of DENV2 cytopathic effect, primary screen, cell-based, plate reader, single concentration | DENV2-infected cells, cytopathic effect rescue | CPE inhibition, % at 9.99 µM | 350,000 compounds, 1.7% hits; in the data active = CPE inhibition above about 20%, passing the limit was not always enough; tested in BHK-21 cells
INS-1E GSIS act – GLuc luminescence reporter in INS-1E cells, primary screen for activators of glucose-dependent secretion of insulin; INS-1E GLuc reporter insulin secretion, 2-3 h; activation, % at 16.6 µM; 370,000 compounds, 0.61% hits;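 active = lowest replicate activation of at least 40%, so every replicate reaches that level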
dFosB act-2 – activators of mouse delta FosB DNA binding, confirmation, biochemical, fluorescence polarization, TAMRA-CDK5 oligo, cherry-picked samples | 2,400 tested, under 10 active | purified delta FosB; normalised: neutral wells 0, positive control 100 | activation, % at 24.9 µM | shares compounds with dFosB act-1 | AID 588690, 2011;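 active = highest replicate activation at or above 34% and every replicate reaching that threshold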;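 note: higher polarization means more probe DNA bound by delta FosB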
Each line names hits and unclear results; the compound was inactive in the other large screens (follow-up assays come after a bar, where shown). Only some compounds are listed: those with a hit (about 3.1% of all), similar ones and a draw of the others.

Cc1ccc(/C=N/NC(=O)c2cc3c(ccc4ccccc43)o2)o1	dFosB act-1 24.7 (no result: INS-1E GSIS act) | dFosB act-2 inactive
COc1cc(OC)cc(C(=O)N2CCN(Cc3ccccc3C(F)(F)F)CC2)c1	none (no result: RAD52 inh, MLL AF4-AF9 inh, DENV2 CPE)
Cc1ccc(S(=O)(=O)N2CCC3CC2c2cc(Cl)ccc23)cc1 (stereo not drawn)	none
CCC(=O)N(C)C[C@@H]1Oc2cc(C#Cc3ccccc3)ccc2S(=O)(=O)N([C@@H](C)CO)C[C@@H]1C	none (no result: dFosB act-1)
Cc1cc(NC(=O)CSc2ccc(-c3ccc4c(c3)OCO4)nn2)no1	none (no result: RAD54 branch, dFosB act-1)
O=C(CSc1nnc2c(n1)[nH]c1ccc(S(=O)(=O)N3CCOCC3)cc12)Nc1ccccc1Cl	dFosB act-1 26 (no result: DENV2 CPE) | dFosB act-2 inactive
CCc1ccc(CNC(=O)CCn2nc(C)c3c(C)n(-c4ccccc4)nc3c2=O)cc1	dFosB act-1 73.4 | dFosB act-2 inactive
O=[N+]([O-])c1ccc(/C=N/Nc2nc(NCc3ccccc3)nc(N3CCOCC3)n2)cc1	dFosB act-1 27.1 (no result: RAD54 branch, INS-1E GSIS act) | dFosB act-2 inactive
COCC(=O)Nc1ccc2c(c1)C(=O)N(C)C[C@@H](OC)[C@@H](C)CN(C(=O)C1CCCC1)[C@H](C)CO2	none (no result: dFosB act-1)
COc1ccc2c3c(n(C)c2c1)[C@@H](CO)N(C(=O)CN1CCOCC1)CC31CN(Cc2ccncc2)C1	none (no result: RAD54 branch, dFosB act-1)
Cc1ccc(NC(=O)C2CC(=O)n3c(nc4ccccc43)N2)cc1C (stereo not drawn)	dFosB act-1 31.1 | dFosB act-2 inactive
O=C(COC(=O)/C=C/c1cc(Br)ccc1F)Nc1ccc2[nH]c(=O)[nH]c2c1	dFosB act-1 41.2 | dFosB act-2 inactive
CCC(=O)N[C@@H]1CC[C@@H](CC(=O)NCC2CC2)O[C@@H]1CO	DENV2 CPE inconclusive (no result: RAD54 branch, dFosB act-1)
C[C@H]1CN([C@@H](C)CO)C(=O)Cc2cc(NC(=O)Nc3ccc(F)cc3)ccc2O[C@H]1CN(C)C(=O)Nc1ccc2c(c1)OCO2	none (no result: dFosB act-1)
COc1ccccc1NC(=O)c1ccc(NC(=O)Cc2n[nH]c(=O)c3ccccc23)cc1	dFosB act-1 25.0 (no result: DENV2 CPE) | dFosB act-2 inactive
CC(=O)N(C)C[C@H]1Oc2ncc(-c3ccccc3C)cc2C(=O)N([C@@H](C)CO)C[C@H]1C	none (no result: dFosB act-1)
O=C(N/N=C/c1ccc(OC(=O)c2cccc(F)c2)cc1)c1cccnc1	dFosB act-1 94 | dFosB act-2 inactive
C[C@H]1CCCCO[C@@H](CN(C)C(=O)CCCN(C)C)[C@@H](C)CN([C@@H](C)CO)C(=O)c2cc(NC(=O)Cc3ccccc3)ccc2O1	none (no result: dFosB act-1)
O=C(CSc1nnc(NC(=O)c2ccccc2F)s1)NC1CCCC1	none
NS(=O)(=O)c1ccc(C(=O)Nc2ccc(-c3nc4cccnc4s3)cc2)cc1	dFosB act-1 43 | dFosB act-2 inactive
CCC(C)(C)C1CCc2c(sc(NC(=O)c3cccs3)c2C(N)=O)C1 (stereo not drawn)	none (no result: MLL AF4-AF9 inh, DENV2 CPE)
O=C(Nc1ccccc1F)N1CCCCN2[C@H](CO)[C@H](c3ccc(C#Cc4ccccc4)cc3)[C@@H]2C1	none (no result: dFosB act-1)
COc1cccc(C(=O)Nc2ccc3c(c2)C(=O)N(C)C[C@@H](OC)[C@H](C)CN[C@H](C)CO3)c1	none (no result: dFosB act-1)
Clc1ccc(-c2ccnc(Oc3cc(Cl)ccc3Cl)n2)cc1	dFosB act-1 19, INS-1E GSIS act 85 (no result: RAD54 branch, RAD52 inh, MLL AF4-AF9 inh, DENV2 CPE) | dFosB act-2 inactive
O=C1NC[C@H](CCCCN2C[C@H](Cc3ccc(O)cc3)N(CCC3CCCCC3)C(=O)C2=O)N(CC2CCCCC2)C1=O	none (no result: RAD54 branch, dFosB act-1)
COc1ccccc1NC(=O)N1C[C@@H](O)COC[C@@H]2O[C@@H](CC(=O)NCc3ccccc3)CC[C@H]21	none (no result: dFosB act-1)
O=c1[nH]cnc2cc(-c3ccc(Br)cc3)sc12	dFosB act-1 45 | dFosB act-2 inactive
C#CCOCCOCCOCCNc1nc(N2CCN(C(=O)[C@H]([C@@H](C)CC)n3cc([C@@H](N)CC(C)C)nn3)CC2)nc(N2CCN(C(=O)[C@H](CCCCN)n3cc([C@@H](N)CO)nn3)CC2)n1	none (no result: RAD52 inh, MLL AF4-AF9 inh, DENV2 CPE, INS-1E GSIS act)
COc1ccc(-c2csc(NC(=O)C3CCN(c4ncnc5sc(C)c(C)c45)CC3)n2)cc1OC	dFosB act-1 26 | dFosB act-2 inactive
CCc1ccc2nc(NC(=O)C3CCN(c4ncnc5sc(C)c(C)c45)CC3)sc2c1	none
C[C@@H]1CN([C@H](C)CO)C(=O)c2cccc(NC(=O)Nc3ccc4c(c3)OCO4)c2O[C@H]1CN(C)S(=O)(=O)c1ccc(F)cc1	none (no result: dFosB act-1)
CCN(CC)CCn1c2ccccc2c2cnc(N)c(C#N)c21	dFosB act-1 61.9 (no result: RAD54 branch, RAD52 inh, MLL AF4-AF9 inh, DENV2 CPE) | dFosB act-2 inactive
O=C(C[C@@H]1C[C@@H]2c3cc(NC(=O)CC4CC4)ccc3O[C@@H]2[C@@H](CO)O1)NCc1cccc(F)c1	DENV2 CPE inconclusive (no result: dFosB act-1)
CCCNC(=O)Nc1ccc2c(c1)C(=O)N(C)C[C@H](OC)[C@@H](C)CN(C(=O)C1CC1)[C@@H](C)CO2	none (no result: dFosB act-1)
CC(C)(C)OC(=O)NCc1ccc(NC(=O)c2nc[nH]c2C(=O)NCCNC(=O)c2[nH]cnc2C(=O)Nc2ccc(CNC(=O)OC(C)(C)C)cc2)cc1	dFosB act-1 40 (no result: RAD52 inh, MLL AF4-AF9 inh, DENV2 CPE, INS-1E GSIS act) | dFosB act-2 inactive
CCn1c2ccccc2c2cc(NC(=O)c3ccc([N+](=O)[O-])cc3)ccc21	none (no result: RAD54 branch, RAD52 inh, MLL AF4-AF9 inh, DENV2 CPE)
COC(=O)C1=CN(Cc2ccc(OC)cc2)C=C(C(=O)OC)C1c1cccs1	none (no result: RAD54 branch)
COc1ccc(/C=N/NC(=O)c2ccc(NC(C)=O)cc2)cc1COc1ccc(F)cc1F	dFosB act-1 68 | dFosB act-2 inactive
CN(C[C@H]1N[C@@H](CO)[C@H]1c1ccc(-c2cccc(F)c2)cc1)C(=O)C1CCC1	none (no result: dFosB act-1)
Cc1ccc(C(=O)Nc2cccc(C(F)(F)F)c2)cc1NC(=O)c1nccn1C	dFosB act-1 27, DENV2 CPE inconclusive | dFosB act-2 inactive
COc1ccc(NC(=O)/C=C/c2cccc(Br)c2)cn1	none
CO[C@H]1O[C@H](CO)[C@@H](OC(=O)c2ccc(Br)cc2)[C@H](OC(=O)c2cc3ccccc3[nH]2)[C@H]1OC(=O)c1cc2ccccc2[nH]1	none (no result: dFosB act-1, INS-1E GSIS act)
COC(=O)[C@]1(Cc2ccccc2)N[C@H](CN(C)C(=O)NC(C)C)[C@@H]2C(=O)N(C)C(=O)[C@@H]21	DENV2 CPE inconclusive
NC(=O)Nc1ccc(C(=O)OCC(=O)Nc2sccc2C(N)=O)cc1	dFosB act-1 17.2 | dFosB act-2 inactive
CCCc1cn(CC[C@@H]2CC[C@@H](NC(=O)C3CC3)[C@@H](CO)O2)nn1	none (no result: dFosB act-1)
C/C(=C\C=C(C#N)C#N)c1cc(C#N)c(N)o1	dFosB act-1 84 (no result: RAD54 branch) | dFosB act-2 inconclusive
CCCc1cn(CC[C@@H]2CC[C@H](NC(=O)Cc3cccnc3)[C@H](CO)O2)nn1	none (no result: dFosB act-1)
